In PubChem BioAssay AID1159580 (chemical genetic matrix, 2015):
Values joined by “and” are separate entries in the source; they are usually repeats but may differ in a detail not shown here. Identical values can stand only once. Screen size: about 5,500 compounds; about 2,000 (36%) were called active. Not shown: some 18% with an inconclusive outcome. Cut-off read from the data, not from the text of the source: active = normalized growth mostly below about 0.91 (no sharp cut-off); inconclusive = no clear call, values can overlap the other calls; inactive = mostly above about 0.92. Some of the results follow.

Assay: chemical genetic growth profiling, strain panel (AID 1159580);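 note: tested at 20 µM; growth read once vehicle control cultures reached saturation at 30 °C; 1 = growth at the plate median or of vehicle wells; lower values mean less growth of the strain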
Conditions: S. cerevisiae deletion strains, growth OD
[1] = locus YAL013W, strain DEP1, stronger effect = lower value
[2] = locus YAL040C, strain CLN3, stronger effect = lower value
[3] = locus YCL061C, strain MRC1 (second series), stronger effect = lower value
[4] = locus YDR363W, strain ESC2, stronger effect = lower value
[5] = locus YER002W, strain NOP16, stronger effect = lower value
[6] = locus YNL128W, strain TEP1, stronger effect = lower value
[7] = locus YNL153C, strain GIM3, stronger effect = lower value
[8] = locus YNL175C, strain NOP13, stronger effect = lower value
[9] = locus YNL197C, strain WHI3, stronger effect = lower value
[10] = locus YNL224C, strain SQS1, stronger effect = lower value
[11] = locus YOR083W, strain WHI5 (second series), stronger effect = lower value
[12] = locus YMR307W, strain GAS1, stronger effect = lower value
[13] = locus YDR150W, strain NUM1, stronger effect = lower value
[14] = locus YJR075W, strain HOC1, stronger effect = lower value

Measured: normalized growth

CCC(CO)NC(=O)C1C=C2c3cccc4[nH]cc(c34)CC2N(C)C1 (stereo unspecified)
inactive: [1] 0.986 | [2] 0.999 | [3] 1 | [4] 0.991 | [5] 0.99 | locus YGR078C, strain PAC10, stronger effect = lower value 0.977 | [6] 0.997 | [7] 1.02 | [8] 0.996 | [9] 0.978 | [10] 0.995 | [11] 0.996

O=C1CCC(c2ccc(-n3ccnc3)cc2)=NN1
inactive: [1] 0.984 | [2] 0.943 | [3] 1 | [4] 1 | [5] 1.01 | locus YMR263W, strain SAP30, stronger effect = lower value 1 | [12] 1.05 | [8] 0.987 | [9] 0.979 | [10] 0.994 | [11] 0.994

N[C@@H](COP(=O)(O)O)C(=O)O
inactive: [2] 0.991 | [3] 0.989 | [13] 1.01 | [4] 1.01 | [5] 1 | [14] 0.984 | [8] 1.01 | [9] 0.984 | [10] 0.992 | locus YNL322C, strain KRE1, stronger effect = lower value 1.01 | [11] 1.01 | locus YPL055C, strain LGE1, stronger effect = lower value 1.01 | locus YPL241C, strain CIN2, stronger effect = lower value 0.997

Cc1[nH]ccc2c1[nH]c1cc(=O)ccc12
inactive: [1] 1.02 | locus YAL021C, strain ccr4, stronger effect = lower value 0.989 | locus YAL026C, strain drs2, stronger effect = lower value 1.01 | locus YAL030W, strain snc1, stronger effect = lower value 0.995 | locus YBL061C, strain skt5, stronger effect = lower value 0.993 | locus YBR009C, strain hhf1, stronger effect = lower value 1.01 | locus YBR021W, strain FUR4, stronger effect = lower value 1.03 | locus YBR023C, strain chs3, stronger effect = lower value 1 | locus YBR171W, strain sec66, stronger effect = lower value 0.999 | locus YBR229C, strain ROT2, stronger effect = lower value 1.01 | locus YBR231C, strain swc5, stronger effect = lower value 0.975 | locus YBR279W, strain paf1, stronger effect = lower value 1.01 | locus YCL011C, strain gbp2, stronger effect = lower value 1 | locus YCL016C, strain dcc1, stronger effect = lower value 1 | locus YCL029C, strain bik1, stronger effect = lower value 0.986 | locus YCL061C, strain MRC1, stronger effect = lower value 1 | locus YCL069W, strain vba3, stronger effect = lower value 0.995 | locus YCR088W, strain abp1, stronger effect = lower value 0.998 | locus YDL005C, strain med2, stronger effect = lower value 0.996 | locus YDL035C, strain GPR1, stronger effect = lower value 1.03 | locus YDL040C, strain nat1, stronger effect = lower value 0.993 | locus YDL074C, strain BRE1, stronger effect = lower value 1.04 | locus YDL101C, strain DUN1, stronger effect = lower value 1.01 | locus YDL185W, strain tfp1, stronger effect = lower value 0.996 | locus YDL192W, strain arf1, stronger effect = lower value 0.991 | locus YDR001C, strain nth1, stronger effect = lower value 1.01 | locus YDR069C, strain doa4, stronger effect = lower value 1.01 | locus YDR101C, strain arx1, stronger effect = lower value 0.985 | locus YDR137W, strain rgp1, stronger effect = lower value 1 | [13] 1 | locus YDR159W, strain sac3, stronger effect = lower value 0.978 | locus YDR162C, strain NBP2, stronger effect = lower value 1.03 | locus YDR195W, strain ref2 0.996 | locus YDR297W, strain sur2, stronger effect = lower value 1 | locus YDR318W, strain mcm21, stronger effect = lower value 0.993 | locus YDR334W, strain swr1, stronger effect = lower value 1 | locus YDR335W, strain msn5, stronger effect = lower value 0.995 | locus YDR388W, stronger effect = lower value 0.988 | locus YDR392W, strain spt3, stronger effect = lower value 0.96 | locus YDR502C, strain sam2, stronger effect = lower value 0.992 | locus YEL003W, strain gim4, stronger effect = lower value 0.997 | locus YEL037C, strain rad23, stronger effect = lower value 0.993 | locus YEL061C, strain CIN8 (second series), stronger effect = lower value 0.989 | locus YEL061C, strain CIN8, stronger effect = lower value 1.01 | locus YER015W, strain faa2, stronger effect = lower value 1 | locus YER016W, strain bim1, stronger effect = lower value 0.997 | locus YER110C, stronger effect = lower value 0.98 | locus YER111C, strain swi4, stronger effect = lower value 0.989 | locus YER155C, strain BEM2 (second series), stronger effect = lower value 0.973 | locus YER155C, strain BEM2, stronger effect = lower value 1.02 | locus YER167W, strain BCK2, stronger effect = lower value 1.03 | locus YFR010W, strain ubp6, stronger effect = lower value 0.995 | locus YGL078C, strain dbp3, stronger effect = lower value 0.992 | locus YGL086W, strain mad1, stronger effect = lower value 1.01 | locus YGL167C, strain pmr1, stronger effect = lower value 0.993 | locus YGL173C, strain kem1, stronger effect = lower value 1 | locus YGL227W, strain vid30, stronger effect = lower value 0.995 | locus YGL240W, strain doc1, stronger effect = lower value 0.995 | locus YGL248W, strain PDE1, stronger effect = lower value 1.02 | locus YGL253W, strain hxk2, stronger effect = lower value 1 | locus YGR135W, strain pre9, stronger effect = lower value 0.999 | locus YGR252W, strain gcn5, stronger effect = lower value 1.01 | locus YHR013C, strain ard1, stronger effect = lower value 1 | locus YHR027C, strain rpn1, stronger effect = lower value 1 | locus YHR030C, strain SLT2, stronger effect = lower value 1.01 and 0.992 | locus YHR079C, strain IRE1 (second series), stronger effect = lower value 0.991 | locus YHR079C, strain IRE1, stronger effect = lower value 0.989 | locus YHR094C, strain hxt1, stronger effect = lower value 0.986 | locus YHR129C, strain ARP1, stronger effect = lower value 1.03 | locus YHR142W, strain chs7, stronger effect = lower value 1 | locus YHR200W, strain rpn10, stronger effect = lower value 0.993 | locus YIL066C, strain RNR3, stronger effect = lower value 1.04 | locus YIL073C, strain SPO22, stronger effect = lower value 1.02 | locus YIL125W, strain kgd1, stronger effect = lower value 0.993 | locus YIR030C, strain dcg1, stronger effect = lower value 0.991 | locus YJL092W, strain hpr5, stronger effect = lower value 0.999 | locus YJL095W, strain BCK1 (second series), stronger effect = lower value 0.995 | locus YJL095W, strain BCK1, stronger effect = lower value 1.01 and 1.02 | locus YJL115W, strain asf1, stronger effect = lower value 0.994 | locus YJL129C, strain trk1, stronger effect = lower value 1 | locus YJL134W, strain LCB3, stronger effect = lower value 1 | locus YJL154C, strain vps35, stronger effect = lower value 0.997 | locus YJL164C, strain tpk1, stronger effect = lower value 0.996 | locus YJL166W, strain qcr8, stronger effect = lower value 0.995 | locus YJL168C, strain set2, stronger effect = lower value 0.986 | locus YJL187C, strain SWE1 (second series), stronger effect = lower value 1.02 | locus YJL187C, strain SWE1, stronger effect = lower value 0.996 | locus YJR043C, strain POL32, stronger effect = lower value 1.04 | locus YJR066W, strain TOR1, stronger effect = lower value 0.947 | [14] 1.02 | locus YKL009W, strain mrt4, stronger effect = lower value 0.995 | locus YKL068W, stronger effect = lower value 0.997 | locus YKL085W, strain MDH1 (second series), stronger effect = lower value 1.01 | locus YKL085W, strain MDH1, stronger effect = lower value 1.01 | locus YKL160W, strain elf1, stronger effect = lower value 1 | locus YKL190W, strain CNB1, stronger effect = lower value 0.987 | locus YKR001C, strain vps1, stronger effect = lower value 0.987 | locus YKR026C, strain gcn3, stronger effect = lower value 1 | locus YKR091W, strain srl3, stronger effect = lower value 0.992 | locus YLL001W, strain dnm1, stronger effect = lower value 0.994 | locus YLL026W, stronger effect = lower value 1 | locus YLL041C, strain sdh2, stronger effect = lower value 0.999 | locus YLR027C, strain aat2, stronger effect = lower value 0.998 | locus YLR039C, strain RIC1, stronger effect = lower value 1.06 | locus YLR058C, strain SHM2, stronger effect = lower value 1.01 | locus YLR102C, strain apc9, stronger effect = lower value 0.993 | locus YLR113W, strain HOG1, stronger effect = lower value 1.02 | locus YLR221C, strain rsa3, stronger effect = lower value 1.01 | locus YLR258W, strain gsy2, stronger effect = lower value 0.995 | locus YLR262C, strain YPT6 (second series), stronger effect = lower value 0.998 | locus YLR262C, strain YPT6, stronger effect = lower value 1.09 | locus YLR268W, strain sec22, stronger effect = lower value 0.984 | locus YLR320W, strain mms22, stronger effect = lower value 0.999 | locus YLR330W, strain CHS5, stronger effect = lower value 1 | locus YLR342W, strain FKS1 (second series), stronger effect = lower value 1.03 | locus YLR342W, strain FKS1, stronger effect = lower value 0.994 | locus YLR357W, strain rsc2, stronger effect = lower value 0.99 | locus YLR370C, strain arc18, stronger effect = lower value 1 | locus YLR371W, strain rom2, stronger effect = lower value 0.983 | locus YLR384C, strain iki3, stronger effect = lower value 0.999 | locus YLR418C, strain cdc73, stronger effect = lower value 0.997 | locus YML016C, strain PPZ1, stronger effect = lower value 1.01 | locus YML032C, strain rad52, stronger effect = lower value 0.999 | locus YML120C, strain ndi1, stronger effect = lower value 0.992 | locus YML124C, strain tub3, stronger effect = lower value 1 | locus YMR058W, strain fet3, stronger effect = lower value 1 | locus YMR078C, strain ctf18, stronger effect = lower value 0.985 | locus YMR125W, strain sto1, stronger effect = lower value 0.986 | locus YMR129W, stronger effect = lower value 0.995 | locus YMR205C, strain PFK2, stronger effect = lower value 0.983 | locus YMR223W, strain ubp8, stronger effect = lower value 1.01 | locus YMR231W, strain pep5, stronger effect = lower value 0.999 | [12] 1.09 | locus YNL067W, strain RPL9B, stronger effect = lower value 1 | locus YNL071W, strain lat1, stronger effect = lower value 1 | [6] 1.02 | [7] 1 | locus YNL183C, strain NPR1, stronger effect = lower value 0.97 | locus YNL209W, strain ssb2, stronger effect = lower value 1 | locus YNL233W, strain BNI4, stronger effect = lower value 1.01 | locus YNL248C, strain rpa49, stronger effect = lower value 0.995 | locus YNL250W, strain rad50, stronger effect = lower value 1.01 | locus YNL271C, strain bni1, stronger effect = lower value 0.988 | locus YNL298W, strain CLA4, stronger effect = lower value 1.02 | locus YNL307C, strain MCK1, stronger effect = lower value 0.988 | locus YNL322C, strain KRE1 (second series), stronger effect = lower value 0.997 | locus YNR049C, strain mso1, stronger effect = lower value 1 | locus YNR052C, strain pop2, stronger effect = lower value 1 | locus YOL012C, strain htz1 0.948 | locus YOL147C, strain pex11, stronger effect = lower value 0.986 | locus YOR001W, strain rrp6, stronger effect = lower value 0.999 | locus YOR061W, strain CKA2, stronger effect = lower value 1.01 | locus YOR069W, strain VPS5, stronger effect = lower value 1.01 | locus YOR070C, strain gyp1, stronger effect = lower value 0.998 | locus YOR080W, strain dia2, stronger effect = lower value 0.996 | locus YOR083W, strain WHI5, stronger effect = lower value 0.993 | locus YOR106W, strain vam3, stronger effect = lower value 1 | locus YOR136W, strain idh2, stronger effect = lower value 0.991 | locus YOR144C, strain elg1, stronger effect = lower value 0.983 | locus YOR184W, strain ser1, stronger effect = lower value 1 | locus YOR231W, strain MKK1, stronger effect = lower value 1.01 | locus YOR265W, strain rbl2, stronger effect = lower value 0.996 | locus YOR270C, strain vph1, stronger effect = lower value 1.01 | locus YOR290C, strain snf2, stronger effect = lower value 0.989 | locus YOR316C, strain cot1, stronger effect = lower value 0.991 | locus YPL051W, strain arl3, stronger effect = lower value 1 | locus YPL078C, strain atp4, stronger effect = lower value 1.01 | locus YPL106C, strain sse1, stronger effect = lower value 0.987 | locus YPL240C, strain hsp82, stronger effect = lower value 0.99 | locus YPL256C, strain CLN2, stronger effect = lower value 1.03 | locus YPR119W, strain clb2, stronger effect = lower value 0.987 | locus YPR141C, strain kar3, stronger effect = lower value 0.994 | locus YPR163C, strain tif3, stronger effect = lower value 0.986 | locus YPR167C, strain met16, stronger effect = lower value 0.996 | strain wtn01, stronger effect = lower value 0.984
